Experimental data from PubChem BioAssay (NCI).
Compounds without any hit were thinned out: in the full panel of roughly 83,000, 20% have a hit.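 96-well plates, one dose, 48 hours. Percent growth reported; active if below 10.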 Calls of active or inactive are those of the source.

Legend:
Experiment in all cases: NCI-60 one-dose screen, 48 h (100 = growth as untreated, 0 = no growth, -100 = all killed)
SK-MEL-2 melanoma = conditions: 10 µM
EKVX NSCLC = conditions: 10 µM unless noted
SN12C renal = conditions: 10 µM unless noted
UO-31 renal = conditions: 10 µM unless noted
TK-10 renal = conditions: 10 µM unless noted
ACHN renal = conditions: 10 µM unless noted
A498 renal = conditions: 10 µM unless noted
CCRF-CEM leukemia = conditions: 10 µM unless noted
MOLT-4 leukemia = conditions: 10 µM unless noted
SR leukemia = conditions: 10 µM unless noted
RPMI-8226 leukemia = conditions: 10 µM unless noted
OVCAR-8 ovarian = conditions: 10 µM unless noted
OVCAR-5 ovarian = conditions: 10 µM unless noted
OVCAR-4 ovarian = conditions: 10 µM unless noted
SK-OV-3 ovarian = conditions: 10 µM unless noted
IGROV1 ovarian = conditions: 10 µM unless noted
OVCAR-3 ovarian = conditions: 10 µM unless noted
HS 578T breast = conditions: 10 µM
NCI/ADR-RES ovarian = conditions: 10 µM unless noted
CAKI-1 renal = conditions: 10 µM unless noted

Measured: growth

CC(C)OP(=O)(CCC(=O)c1c[nH]c2ccccc12)OC(C)C
inactive: SK-MEL-2 melanoma 98.9% | EKVX NSCLC 96.5% | SN12C renal 103% | UO-31 renal 82.9% | TK-10 renal 97.8% | ACHN renal 101% | A498 renal 104% | CCRF-CEM leukemia 75.7% | MOLT-4 leukemia 93.3% | SR leukemia 100% | RPMI-8226 leukemia 73.5% | OVCAR-8 ovarian 91.8% | OVCAR-5 ovarian 107% | OVCAR-4 ovarian 105% | SK-OV-3 ovarian 89% | IGROV1 ovarian 106% | OVCAR-3 ovarian 106% | HS 578T breast 86.6% | NCI/ADR-RES ovarian 103%

CCCCCCCC(=O)SCC/C=C/[C@@H]1CC(=O)NCc2cccc(n2)C2=N[C@@](C)(CS2)C(=O)N[C@@H](C(C)C)C(=O)O1
active: SK-MEL-2 melanoma -1.86% | UO-31 renal -8.17% | TK-10 renal -16.1% | ACHN renal -11.8% | CAKI-1 renal -38.8% | OVCAR-8 ovarian 7.64% | OVCAR-5 ovarian 6.82% | SK-OV-3 ovarian -31.4% | IGROV1 ovarian 3.42% | OVCAR-3 ovarian -26.5% | NCI/ADR-RES ovarian 6.46%
inactive: EKVX NSCLC 22.2% | SN12C renal 22.6% | CCRF-CEM leukemia 30.6% | MOLT-4 leukemia 14.3% | SR leukemia 13.7% | RPMI-8226 leukemia 14.3% | OVCAR-4 ovarian 18.3%

CCC1(/C=N/NC(N)=S)NC(=O)NC1=O (stereo not drawn)
inactive: SK-MEL-2 melanoma 109% | EKVX NSCLC 104% | SN12C renal 95.6% | UO-31 renal 87.5% | TK-10 renal 102% | ACHN renal 109% | CAKI-1 renal 94.1% | CCRF-CEM leukemia 102% | MOLT-4 leukemia 90% | SR leukemia 91.1% | RPMI-8226 leukemia 103% | OVCAR-8 ovarian 98.1% | OVCAR-5 ovarian 109% | OVCAR-4 ovarian 109% | SK-OV-3 ovarian 83.9% | IGROV1 ovarian 113% | OVCAR-3 ovarian 119% | HS 578T breast 104% | NCI/ADR-RES ovarian 111%

O=C1CC(c2ccc(Cl)cc2)c2ncn(-c3cccc(Cl)c3)c2N1 (stereo not drawn)
inactive: SK-MEL-2 melanoma 44.8% | EKVX NSCLC 73.5% | SN12C renal 56.1% | UO-31 renal 50.5% | TK-10 renal 95.8% | ACHN renal 52.6% | CAKI-1 renal 75.3% | CCRF-CEM leukemia 60.4% | MOLT-4 leukemia 44.4% | SR leukemia 27.3% | RPMI-8226 leukemia 58% | OVCAR-8 ovarian 56.5% | OVCAR-5 ovarian 96% | OVCAR-4 ovarian 87.2% | SK-OV-3 ovarian 47.8% | IGROV1 ovarian 59.8% | OVCAR-3 ovarian 13.3% | NCI/ADR-RES ovarian 26.5%

CC(C)[C@@H]1CC[C@]2(CO2)[C@@H]2C(=O)OCC(C(=O)O)=C[C@H]21
active: SK-MEL-2 melanoma -65.8% | SN12C renal 2.26% | UO-31 renal 5.96% | ACHN renal 3.14% | CAKI-1 renal 6.64% | CCRF-CEM leukemia 0.852% | MOLT-4 leukemia -17.6% | SR leukemia -4.75% | RPMI-8226 leukemia -34.6% | OVCAR-8 ovarian 4.64% | IGROV1 ovarian 5.4% | OVCAR-3 ovarian 5.83% | NCI/ADR-RES ovarian -12.1%
inactive: EKVX NSCLC 71.5% | TK-10 renal 11.6% | OVCAR-5 ovarian 22% | OVCAR-4 ovarian 12.7% | SK-OV-3 ovarian 15.7%

COc1ccc(OC)c(NC2=C(SCCc3ccccc3)C(=O)c3ccccc3C2=O)c1
inactive: SK-MEL-2 melanoma 73.2% | EKVX NSCLC 77.3% | SN12C renal 91.2% | UO-31 renal 61.6% | TK-10 renal 110% | ACHN renal 77.2% | CAKI-1 renal 63.7% | CCRF-CEM leukemia 122% | MOLT-4 leukemia 80.4% | SR leukemia 70.7% | RPMI-8226 leukemia 74% | OVCAR-8 ovarian 94.5% | OVCAR-5 ovarian 99.3% | OVCAR-4 ovarian 58.4% | IGROV1 ovarian 75.7% | OVCAR-3 ovarian 83.4% | HS 578T breast 70.8% | NCI/ADR-RES ovarian 76.5%

Cc1cc(O)c2c(c1)C1OC(=O)CCCCCN1C1=C2C(=O)c2cccc(OC3CC(O)C(O)C(C)O3)c2C1=O (stereo not drawn)
inactive: SK-MEL-2 melanoma 46.4% | EKVX NSCLC 97% | SN12C renal 66.3% | UO-31 renal 99.9% | TK-10 renal 142% | ACHN renal 69.1% | CAKI-1 renal 96.9% | CCRF-CEM leukemia 57.8% | SR leukemia 54.2% | RPMI-8226 leukemia 73.3% | OVCAR-8 ovarian 52.9% | OVCAR-5 ovarian 130% | OVCAR-4 ovarian 90.2% | SK-OV-3 ovarian 89.8% | IGROV1 ovarian 96.4% | HS 578T breast 71.5% | NCI/ADR-RES ovarian 91%
active: OVCAR-3 ovarian 7.5%

CN1CCN(c2nc(NCCNc3ccnc4cc(Cl)ccc34)c3ccccc3n2)CC1
active: SK-MEL-2 melanoma -45.5% | UO-31 renal -9.51% | ACHN renal 5.61% | CCRF-CEM leukemia 3.19% | MOLT-4 leukemia 6.2% | SR leukemia -23.4% | RPMI-8226 leukemia 3.82% | OVCAR-4 ovarian -0.851%
inactive: EKVX NSCLC 52.3% | SN12C renal 10.9% | TK-10 renal 16.5% | A498 renal 102% | OVCAR-8 ovarian 12.4% | OVCAR-5 ovarian 59.9% | SK-OV-3 ovarian 44.6% | IGROV1 ovarian 30.2% | OVCAR-3 ovarian 17.4% | HS 578T breast 28.2% | NCI/ADR-RES ovarian 85.5%

CC(C)c1ccc(/C=N/Nc2nc3ccccc3s2)cc1
inactive: SK-MEL-2 melanoma 106% | EKVX NSCLC 87.2% | SN12C renal 86.3% | UO-31 renal 57.1% | TK-10 renal 148% | ACHN renal 103% | A498 renal 92.8% | CCRF-CEM leukemia 84.8% | MOLT-4 leukemia 70.5% | SR leukemia 89.9% | RPMI-8226 leukemia 88.4% | OVCAR-8 ovarian 87.5% | OVCAR-5 ovarian 102% | OVCAR-4 ovarian 81.4% | SK-OV-3 ovarian 89.4% | IGROV1 ovarian 70% | OVCAR-3 ovarian 88.7% | HS 578T breast 92.8% | NCI/ADR-RES ovarian 92.6%

COc1ccc2c(CCc3ccc(Cl)cc3)c3[n+](cc2c1OC)CCc1cc2c(cc1-3)OCO2
inactive: SK-MEL-2 melanoma 36.7% | EKVX NSCLC 69.9% | SN12C renal 21.9% | UO-31 renal 91.4% | TK-10 renal 67.9% | ACHN renal 94.6% | CAKI-1 renal 99.2% | CCRF-CEM leukemia 64.7% | MOLT-4 leukemia 72.6% | SR leukemia 33.8% | RPMI-8226 leukemia 20.7% | OVCAR-8 ovarian 51% | OVCAR-5 ovarian 86.2% | OVCAR-4 ovarian 24.4% | SK-OV-3 ovarian 75.2% | IGROV1 ovarian 40.8% | OVCAR-3 ovarian 44.2% | HS 578T breast 79.6% | NCI/ADR-RES ovarian 101%

Cc1cc(N2CCOCC2)nc(N(CCNc2ccnc3cc(Cl)ccc23)Cc2cccs2)n1
active: SK-MEL-2 melanoma -39.4% | UO-31 renal -8.69% | ACHN renal 1.88% | CCRF-CEM leukemia 6.42% | MOLT-4 leukemia -9.25% | SR leukemia -13% | RPMI-8226 leukemia -11.9% | OVCAR-8 ovarian 8.53% | OVCAR-3 ovarian -73.9% | HS 578T breast 5.37%
inactive: EKVX NSCLC 51.5% | SN12C renal 42.3% | TK-10 renal 19.4% | A498 renal 22.8% | OVCAR-5 ovarian 83.2% | OVCAR-4 ovarian 14.2% | SK-OV-3 ovarian 61.5% | IGROV1 ovarian 35.1% | NCI/ADR-RES ovarian 34.1%

Cc1ccc(NC(=O)NC(=O)CSc2nc3ccccc3nc2C)cc1
inactive: SK-MEL-2 melanoma 68.3% | EKVX NSCLC 59.6% | SN12C renal 73.7% | UO-31 renal 64.5% | TK-10 renal 82.3% | ACHN renal 75.6% | A498 renal 69.2% | CCRF-CEM leukemia 58.9% | MOLT-4 leukemia 74.3% | SR leukemia 45.8% | RPMI-8226 leukemia 57.1% | OVCAR-8 ovarian 72.4% | OVCAR-5 ovarian 100% | OVCAR-4 ovarian 23.3% | SK-OV-3 ovarian 56.2% | IGROV1 ovarian 72.2% | OVCAR-3 ovarian 97.4% | HS 578T breast 97.6% | NCI/ADR-RES ovarian 40.6%

C=CC(=O)N(C)[C@H]1C[C@H]2OC(C)(C1OC)n1c3ccccc3c3c4c(c5c6ccccc6n2c5c31)C(=O)NC4 (stereo partly drawn)
active: SK-MEL-2 melanoma -24.6% | SN12C renal 6.85% | UO-31 renal -30.5% | TK-10 renal -2.16% | A498 renal -38.7% | CCRF-CEM leukemia -7.8% | MOLT-4 leukemia -40.1% | SR leukemia -25.3% | RPMI-8226 leukemia -11.3% | OVCAR-8 ovarian 3.41% | SK-OV-3 ovarian -21.3% | OVCAR-3 ovarian -11.1% | HS 578T breast -14.9% | NCI/ADR-RES ovarian -1.79%
inactive: EKVX NSCLC 17.9% | ACHN renal 12.9% | OVCAR-5 ovarian 28.9% | OVCAR-4 ovarian 42.2% | IGROV1 ovarian 13.7%

[2H]C1([2H])[C@H](C)O[C@H](C)C([2H])([2H])N1c1ccc(NC(=O)c2cccc(-c3ccc(OC(F)(F)F)cc3)c2C)cn1
inactive: SK-MEL-2 melanoma 56.1% | EKVX NSCLC 61.4% | SN12C renal 56.6% | UO-31 renal 54.5% | TK-10 renal 63.6% | ACHN renal 78.1% | A498 renal 53.9% | CCRF-CEM leukemia 64.3% | MOLT-4 leukemia 39.9% | SR leukemia 56.4% | RPMI-8226 leukemia 53.3% | OVCAR-8 ovarian 79.1% | OVCAR-5 ovarian 100% | OVCAR-4 ovarian 65.8% | IGROV1 ovarian 65.2% | OVCAR-3 ovarian 84.6% | HS 578T breast 88.2% | NCI/ADR-RES ovarian 58.4%

C[C@@H](C[C@H](CCO)c1cc(C(F)(F)F)cc(C(F)(F)F)c1)c1ccc2ccccc2c1
inactive: SK-MEL-2 melanoma 82.2% | EKVX NSCLC 81.3% | SN12C renal 96.4% | UO-31 renal 79% | TK-10 renal 95% | ACHN renal 98.7% | A498 renal 120% | CCRF-CEM leukemia 84.2% | MOLT-4 leukemia 71% | SR leukemia 30.6% | RPMI-8226 leukemia 79.3% | OVCAR-8 ovarian 102% | OVCAR-5 ovarian 106% | OVCAR-4 ovarian 94.6% | SK-OV-3 ovarian 98.3% | IGROV1 ovarian 75.3% | OVCAR-3 ovarian 81% | HS 578T breast 106% | NCI/ADR-RES ovarian 85.3%

Clc1ccc2c(NCCNc3nc(N4CCCC4)nc4ccccc34)ccnc2c1
active: SK-MEL-2 melanoma -42.9% | SN12C renal 3.63% | UO-31 renal -72.3% | TK-10 renal -47.3% | ACHN renal -83% | A498 renal -5.18% | CCRF-CEM leukemia 5.08% | MOLT-4 leukemia -5.18% | SR leukemia -22.6% | RPMI-8226 leukemia -18.2% | OVCAR-8 ovarian 3.61% | OVCAR-4 ovarian -7.19% | SK-OV-3 ovarian -63.3% | IGROV1 ovarian 3.56% | OVCAR-3 ovarian -65.8%
inactive: EKVX NSCLC 24.4% | OVCAR-5 ovarian 23.6% | HS 578T breast 19.9% | NCI/ADR-RES ovarian 60.2%
